Source: PubChem BioAssay (National Center for Advancing Translational Sciences (NCATS))
TDP1 cell noCPT: qHTS for Inhibitors of human tyrosyl-DNA phosphodiesterase 1 (TDP1): qHTS in cells in absence of CPT; Potency, µM (titrated, usually from 46.2 µM), for inactives: top-dose activity change, negative = growth inhibition, most hits filed as inhibitors; DT40 Tdp1-/- hTDP1 cells, no CPT, ATP luminescence, 48 h; 420,000 compounds, 15% hits; note: potency is the fitted concentration of half-maximal effect; nearly all actives have a fitted effect of over 55% in size
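Seeded 400 DT40-hTDP1 cells/well (vehicle DMSO, no 20 nM CPT); pinned compounds; ≥48 hr at 37 °C; CellTiter-Glo luminescence as viability measure.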
HT1080 IDH1KD tx: HT-1080 IDH1 knockdown cell toxicity (counter line). HT-1080 IDH1 knockdown viability, ATP luminescence, 48 h. Potency, µM (highest dose often 46.1 µM), inactives show at the top dose activity, negative = toxicity, usual class: cytotoxic. 360,000 compounds, 2% hits;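 note: potency is the fitted concentration of half-maximal effect; 0% = DMSO wells and -100% = cell-free medium wells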
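Cytotoxicity counter-line: IDH1KD HT-1080, 48 h, CellTiter-Glo. Curves classed by r2, magnitude and activity.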
TDP1 cell CPT: DT40-hTDP1 cell growth loss with CPT; chicken DT40 Tdp1-/-;hTDP1 cells + 20 nM CPT, ATP luminescence, 48 h; Potency, µM (series often up to 46.2 µM), for inactives: top-dose activity change, negative = growth inhibition, actives largely listed as inhibitors; 420,000 compounds, 12% hits; note: potency is the fitted concentration of half-maximal effect; nearly all actives have a fitted effect of over 55% in size
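Chicken DT40 Tdp1-/- cells complemented with human TDP1, 400 cells/well, exposed to compounds plus 20 nM camptothecin for at least 48 h at 37 C; viability read as ATP content by CellTiter-Glo luminescence.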
IL-1B inflam inh: inflammasome signaling inhibition, IL-1 beta readout. THP-1 LPS/ATP IL-1B secretion, AlphaLISA, 16 h; hits give low values. activity change, % at 57.5 µM. 360,000 compounds, 4.7% hits. AID 743279; in the data active = activity change below about -50%; inconclusive = mostly about -30% to -49%
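Secreted IL-1B measured by AlphaLISA bead assay after 16 h compound exposure of THP-1 cells; compounds (final up to 57.5 uM) added 1 h before LPS (250 ng/mL) and ATP (1.25 mM) stimulation; lower signal means less secretion.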
HT1080-NT tox: kills 2HG-producing HT-1080-NT fibrosarcoma cells. HT-1080-NT fibrosarcoma viability, CellTiter-Glo ATP luminescence, 48 h. Potency, µM (top dose mostly 46.1 µM), for inactives: top-dose activity, negative = less viability, hits mostly cytotoxic. 360,000 compounds, 1.6% hits;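 note: NT is the 2HG producing partner of a matched IDH1 knockdown line; potency is the fitted concentration of half-maximal effect; 0% = DMSO-treated cells and -100% = media-only wells without cells; nearly all actives have a fitted effect of over 55% in size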
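Viability by CellTiter-Glo luminescence after 48 h compound exposure at 37C of HT-1080-NT cells (750/well, RPMI, 5% FBS). % activity scaled between DMSO wells and medium-only wells, then curve-fitted and categorized by curve class.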
Active calls of the source: *; ? = inconclusive; . = no result shown; [ ] = dose if it differs, or a comment. This is a sample that favours compounds with a hit; in the whole collection about 19% have one here. Unless noted, calls come from the whole dose curve; as a rule, active = well fitted curve in the direction sought with a large enough effect; inconclusive = small, poorly fitted or top-dose-only effect, or another doubt; inactive = no such curve, though single readings can be large; an effect the other way counts as inactive or inconclusive. Unless noted, % is set by controls: 0 for no effect and ±100 for the full control effect.

SMILES	TDP1 cell noCPT	HT1080 IDH1KD tx	TDP1 cell CPT	IL-1B inflam inh	HT1080-NT tox
Cc1ccnc(NC(=O)C(C)N2C(=O)c3ccccc3S2(=O)=O)c1 (centres undefined)	4%	?	3%	1	14%
O=C(CCCN1C(=O)c2ccccc2C1=O)N1CCN(c2ccccn2)CC1	?	0%	0%	0	1%
COc1ccc(S(=O)(=O)NCC(c2ccc3c(c2)OCO3)N2CCN(c3ccccc3)CC2)cc1 (centres undefined)	23µM*	-19%	?	?	-12%
Cc1nc2c(C)cccc2cc1C(=O)N/N=C/c1cccnc1	6.5µM*	?	5.2µM*	-67*	-18%
O=C(CSc1ccc(-c2ccco2)nn1)Nc1ccccc1F	-8%	18%	?	0	1%
Cc1ccc(CNC(=O)CSc2c3c(nc4cc(Cl)ccc24)CCCC3)o1	?	?	?	-68*	?
c1ccc2c(c1)oc1c(N3CCN(Cc4ccc5c(c4)OCO5)CC3)ncnc12	23µM*	-17%	23µM*	-27	-25%
CC(C)(C)[C@@H]1COC(=O)[C@H](Cc2ccc(F)cc2)CC/C=C\C[C@@H](CC(=O)N(CCO)Cc2ccccc2)C(=O)N1	23µM*	-1%	5.8µM*	-11	-8%
O=C(N/N=C/c1ccc(OC(=O)c2cccs2)cc1)c1cccc(F)c1	21µM*	-27%	23µM*	-12	6%[9.24 µM]
C/C(=C\C(=O)c1ccc(Br)cc1)NCc1ccc(C)cc1	?	-9%	-7%	0	-7%
CCOc1ccc(NC(=O)CNC(=O)c2nn(-c3ccc(OC)c(OC)c3)c(=O)c3ccccc23)cc1	-25%	4%	-23%	-2	11%
COc1ccc(OC)c(CN2CCN(Cc3ccc(OC)c(OC)c3OC)CC2)c1	?	-10%	-28%	10	-17%
O=C1N(Cc2ccccc2)c2ccccc2C1(O)c1c[nH]c2ccccc12 (centres undefined)	-30%	.	-17%	.	.
COc1cccc(OCCNCc2ccccc2)c1	18µM*	8%	?	-19	-2%
COc1ccc(Br)cc1CNC(=O)C(C)n1nc(C)n2c(cc3occc32)c1=O (centres undefined)	?	.	-4%	.	.
CCOC(=O)c1sc(=S)n(C)c1NC(=O)c1ccc(C(C)(C)C)cc1	?	16µM*	?	-28	?
COc1ccc2nc(NC(=O)Nc3ccccc3OC)sc2c1	5.2µM*	?	9.2µM*	-7	?
CCOC(=O)c1sc2nc3c(SCC(=O)O)cc(C(=O)c4cc(F)ccc4O)cn3c(=O)c2c1C	-12%	-2%	-10%	14	2%
CCN(CC)CCNC(=O)c1nn(-c2ccc(OC)c(Cl)c2)c(=O)c2c1c1ccccc1n2C	3%	.	-3%	.	.
